Compounds with a hit are over-represented: about 10% of the library has one in this group of screens.
VDR inh: inhibitors of human vitamin D receptor; P11473; VDR-SRC2-3 peptide fluorescence polarization, 2 h; Potency, µM, for inactives: max response, negative = inhibition, most hits filed as inhibitors; 400,000 compounds, 0.93% hits; AID 504847; also: potency is read from the fitted curve at half-maximal effect
Target sequence (P11473 whole entry, looked up): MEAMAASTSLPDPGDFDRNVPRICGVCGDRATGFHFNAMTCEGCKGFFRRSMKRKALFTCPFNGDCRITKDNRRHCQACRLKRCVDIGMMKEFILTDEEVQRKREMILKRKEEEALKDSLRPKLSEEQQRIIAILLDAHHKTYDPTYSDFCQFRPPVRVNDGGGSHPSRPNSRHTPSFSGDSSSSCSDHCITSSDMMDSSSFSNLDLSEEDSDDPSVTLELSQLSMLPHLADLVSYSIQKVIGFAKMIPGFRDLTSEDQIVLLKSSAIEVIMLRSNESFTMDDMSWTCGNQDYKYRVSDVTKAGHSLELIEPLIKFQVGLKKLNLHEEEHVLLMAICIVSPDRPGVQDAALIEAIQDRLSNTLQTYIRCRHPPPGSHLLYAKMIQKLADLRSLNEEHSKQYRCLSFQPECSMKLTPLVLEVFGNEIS
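After 23 nl compound addition and a short centrifugation, plates sat for 2 hours at ambient temperature; polarization of fluorescence then indicated loss of VDR binding to peptide SRC2-3.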
Mm-Cpn inhibitor: M. maripaludis TRiC chaperonin inhibition; purified Mm-Cpn ATPase, ADP Transcreener TR-FRET; 330,000 compounds, 0.031% hits; Potency, µM (series often up to 76.9 µM), for inactives: top-dose activity, negative = inhibition, most hits filed as inhibitors; AID 504842; also: potency is read from the fitted curve at half-maximal effect; nearly all actives have a fitted effect of over 80% in size
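Quantitative HTS used 25 nM Mm-CPN and 10 uM ATP in magnesium/KCl Tris buffer, pH 7.4, with 1 mM DTT. Hydrolysis ran 30 min at 37°C; ADP was read by HTRF.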
CCT chaperon mod: cytosolic chaperonin activity modulation; purified chaperonin ATPase assay, HTRF ADP detection, 30 min; activity change, % (test concentration not listed), hits read low; 360,000 compounds, 0.3% hits; AID 651819; in the data active = activity change below about -30%
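First, chaperonin was dispensed at 40 nM or 20 nM final depending on batch activity. Next, compounds were pinned at 76 uM and ATP added at 10 uM. After 30 min at 37 °C, ADP detection reagents ran 30 min at ambient temperature.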
Sfp PPTase inh: inhibitors of Bacillus subtilis Sfp phosphopantetheinyl transferase; Biochemical Sfp PPTase activity, qHTS; Potency, µM, without a hit: largest response in the series, negative = inhibition, most hits filed as inhibitors; 310,000 compounds, 3.5% hits;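 also: the enzyme is Sfp with the accession as filed and its product quenches rhodamine fluorescence; potency is read from the fitted curve at half-maximal effect; 0% = enzyme reaction without inhibitor and -100% = no enzyme wells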
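Fluorescence-quenching assay: 15 nM Sfp-PPTase preincubated 15 min at room temperature with compound, then 5 uM rhodamine-CoA and 12.5 uM BHQ-2-labelled YbbR peptide added. Fluorescence (ex 525/em 598 nm) read at start and after 30 min; difference gives rate.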
PLK1 PBD inh: blocks phosphopeptide binding to human PLK1 polo-box domain; P53350; Plk1 PBD binding of FITC phosphopeptide, fluorescence polarization; Potency, µM, inactives show max response, negative = inhibition, hits mostly inhibitors; 360,000 compounds, 2.8% hits; also: potency is read from the fitted curve at half-maximal effect; series mostly up to about 57 µM; nearly all actives have a fitted effect of over 65% in size
G9a inh: inhibitors of human histone lysine methyltransferase G9a | Q96KQ7 | G9a H3K9 monomethylation, AlphaScreen, 2 h | Potency, µM (series often up to 102 µM), inactives show at the top dose activity, negative = inhibition, actives largely listed as inhibitors | 350,000 compounds, 8.8% hits | AID 504332; also: potency is read from the fitted curve at half-maximal effect; nearly all actives have a fitted effect of over 75% in size
Target sequence (Q96KQ7 913-1193 limits assumed): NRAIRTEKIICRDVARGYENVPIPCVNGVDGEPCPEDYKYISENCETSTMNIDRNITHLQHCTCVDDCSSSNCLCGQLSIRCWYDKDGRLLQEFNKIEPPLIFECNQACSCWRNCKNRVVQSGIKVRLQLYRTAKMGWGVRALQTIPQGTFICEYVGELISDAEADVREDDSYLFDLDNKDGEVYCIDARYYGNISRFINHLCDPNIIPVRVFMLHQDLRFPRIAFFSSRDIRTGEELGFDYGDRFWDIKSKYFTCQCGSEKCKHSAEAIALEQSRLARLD
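Methyltransferase reactions run at room temperature for 2 h (20 nM enzyme, 500 nM biotin-H3K9 peptide, 20 uM SAM) after a 15 min compound preincubation; product detected by AlphaScreen beads and anti-H3K9me1 antibody.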
Starred values were filed as active, the others as inactive; u = inconclusive; x = no result given; [ ] = another dose, or the depositor's remark. Unless noted, calls follow the shape of the dose curve; as a rule, active = well fitted curve in the direction sought with a large enough effect; inconclusive = small, poorly fitted or top-dose-only effect, or another doubt; inactive = no such curve, though single readings can be large; an effect the other way counts as inactive or inconclusive. Unless noted, % is scaled to controls: 0 for no effect and ±100 for the full control effect.

SMILES	VDR inh	Mm-Cpn inhibitor	CCT chaperon mod	Sfp PPTase inh	PLK1 PBD inh	G9a inh
Cc1occc1-c1n[nH]c(=S)n1-c1ccccc1	-16%	-4%	0	13%	-7%	5µM*
COc1ccc2nc(NC(=O)CSc3n[nH]c(N)n3)sc2c1	-3%	0%	-1	x	-10%	56µM*
CCCSc1ncc(Cl)c(C(=O)Nc2ccc(S(=O)(=O)N3CCCCC3C)cc2)n1 (stereo not drawn)	5%	x	x	x	x	-15%[59 µM]
CCCCn1c(N)c(N(CCC(C)C)C(=O)C(C)N2C(=O)c3ccccc3C2=O)c(=O)[nH]c1=O (stereo not drawn)	0%	1%	-1	x	-2%	13µM*
CCc1cccc(CC)c1NC(=O)CN1CCc2cc(OC)c(OC)cc2C1	x	0%	x	-15%	x	71µM*
N#C/C(=N\Nc1ccc(S(=O)(=O)N2CCOCC2)cc1)C(N)=S	-20%	-6%	0	45µM*	u	0.56µM*
O=C(NCCN1CCOCC1)c1cc([N+](=O)[O-])ccc1Cl	0%	-2%	2	8%	-4%	56µM*
COc1ccc2c(c1)c1c(c(=O)n(CCc3ccccc3)c(=O)n1Cc1cccc(F)c1)n2C	11%	x	x	x	x	4%[59 µM]
COc1ccc(N2CCN(C(CNC(=O)C3CCCCC3)c3ccco3)CC2)cc1 (stereo not drawn)	u	1%	0	x	-12%	45µM*
O=C(CSc1nc2ccccc2s1)NNC(=O)Nc1ccc(Cl)c(Cl)c1	-2%	-4%	-1	6%	-3%	7%[59 µM]
Cc1cccc(-c2c3c(=O)n(C)c(=O)n(C)c3cn2-c2cc(N)c(Cl)cc2Cl)c1	23%	x	x	x	x	u
CC(C)CO/N=C1/C[C@@H](O)[C@@H](O)[C@@H]2[C@@H]3C(=O)N(C4CCCCC4)C(=O)[C@H]3CC[C@H]12	x	x	x	6%	x	x
CC1CCN(c2nn3c(=O)c(C(=O)NC(C)C)cnc3s2)CC1	9%	x	x	x	x	4%[59 µM]
Clc1ccc(/C=N/N2CCN(Cc3ccccc3)CC2)cc1	-10%	0%	1	-4%	-5%	50µM*
C/C=C(\C)C(=O)N1CC2(CC(c3cccc(NC(=O)CC(c4ccccc4)c4ccccc4)c3)=NO2)C[C@H]1C(N)=O (stereo partly drawn)	x	0%	x	-5%	x	14%[12.7 µM]
CCOC(=O)c1cnc(-n2nc(C)cc2C)nc1NCCc1ccccc1	-13%	0%	1	50µM*	-1%	6%
COC(=O)c1c(C)n(-c2ccccc2)c2ccc(O)cc12	-13%	-1%	2	u	1%	-3%[0.0925 µM]
COc1ccc(-c2c(C)c3ccc(O)c(CN4CCCC(C)C4)c3oc2=O)cc1OC (stereo not drawn)	16%	x	x	x	x	10%[59 µM]
O=C1CC(c2nnc(Cc3cccc(Cl)c3)o2)CN1c1ccccc1 (stereo not drawn)	1%	x	x	x	x	-36%[59 µM]
COc1cccc(N2CCN(C(=O)c3ccc4nc(N5CCCCC5)sc4c3)CC2)c1	-7%	-2%	-3	-9%	-9%	40µM*
CCOc1ccc(-c2cn(-c3ccccc3OC)c(=S)[nH]2)cc1	0%	-8%	0	3%	u	u
CCC(Cn1nnc2ccccc2c1=O)NC(=O)Nc1cccc(Cl)c1 (stereo not drawn)	-1%	x	x	x	x	-5%[59 µM]
CCN1CCN(c2ccc(S(=O)(=O)N3CCOCC3)cc2NC(=O)C(C)Oc2ccc(Cl)cc2)CC1 (stereo not drawn)	-8%	0%	2	x	0%	11µM*
Cc1cccc(N=N/C(=C\O)C(=O)c2ccc(Br)cc2)c1	-8%	2%	1	-12%	1%	11µM*
CCc1nnc(NC(=O)C2Cc3ccccc3CN2S(=O)(=O)c2cccs2)s1 (stereo not drawn)	7%	-1%	-3	-19%	-21%	14µM*
SMILES	VDR inh	Mm-Cpn inhibitor	CCT chaperon mod	Sfp PPTase inh	PLK1 PBD inh	G9a inh
CCCC[C@]12Cc3cc(OC)c(OC)cc3C(O1)C1=C(O2)C(=O)c2ccccc2C1=O	x	-1%[15.4 µM]	x	-24%	x	x
C=CCOc1ccc(C(=O)N(Cc2ccc(N(C)C)cc2)C2CCS(=O)(=O)C2)cc1 (stereo not drawn)	15%	-1%	2	-7%	-8%	50µM*
CCOC(=O)C(Cc1ccccc1)C1(C)Oc2ccccc2O1 (stereo not drawn)	x	x	x	x	-19%	x
C=CCOC(=O)c1[nH]c2c(c1C)C(=O)CC(c1ccco1)C2 (stereo not drawn)	79µM*	1%	-9	u	u	u
O=C1c2oc3ccc(Cl)cc3c(=O)c2C(c2ccccn2)N1CCCN1CCOCC1 (stereo not drawn)	u	2%	-2	25µM*	u	20µM*
Cc1ccc(F)c(NC(=O)/C(C#N)=C(\O)c2ccc(C(C)(C)C)cc2)c1	u	1%	0	-46%	30µM*	u
CCOC(=O)C(C)Sc1nnc(Cn2c(=O)sc3ccccc32)n1-c1ccccc1 (stereo not drawn)	-38%	1%	1	79µM*	u	u
C#CCOCCOCCOCCNc1nc(N2CCN(C(=O)Cn3cc(CCCN=C(N)N)nn3)CC2)nc(N2CCN(C(=O)[C@H]([C@@H](C)CC)n3cc(CCCN=C(N)N)nn3)CC2)n1	x	-4%	x	-6%	x	22µM*
COc1cc(C=C(c2nc3ccccc3s2)c2nc3ccccc3s2)cc(OC)c1O	5%	-3%	1	-12%	-6%	6.3µM*
Cc1cc(NC(=O)CCC(=O)N(CC2CCCO2)C(C(=O)NC2CCCC2)c2cccnc2)no1 (stereo not drawn)	-17%	0%	0	9%	27µM*	-8%[12.7 µM]
CN(C)CCC(=O)N1C/C(=C/c2ccccc2)C(=O)/C(=C\c2ccccc2)C1	u	x	2	x	u	x
CCCCCC(=O)NC(=S)NNC(=O)CC	u	-1%	-5	u	-7%	u
COCCNC(=O)c1ccc2c(=O)n(CCCN3CCCC3=O)c(=S)[nH]c2c1	-14%	1%	0	50µM*	0%	u
CCc1c2c(nc3c(C(C)C)cccc13)-c1cccc(=O)n1C2	x	x	x	50µM*	x	x
COc1cccc(-c2nnc3sc(-c4ccccn4)nn23)c1	-13%	0%	0	10%	27µM*	-1%[59 µM]
CCN1CCN(c2ccc(S(=O)(=O)N3CCCCC3)cc2NC(=O)c2ccc(OC(F)F)cc2)CC1	-16%	1%	-3	x	-4%	14µM*
